The results in this text go back to PubChem BioAssay.

A number with no mark means an inactive call.

The test can be described thus: growth effects on S. cerevisiae YJM789 – YJM789 clinical isolate, OD600, 24 h, basal, primary screen (AID 1089).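 Also: growth of clinical yeast isolate S. cerevisiae YJM 789 seeded 1000 cells per well; test concentration not given here.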 The conditions noted are these: higher = more signal, called active from +8 up or from −8 down.
On to `CC(=O)OC[C@H]1O[C@@H](ON=C(C)CCN2CCCCc3nc(C)c(C)cc32)[C@H](OC(C)=O)[C@@H](OC(C)=O)[C@@H]1OC(C)=O`, for which the z-score was -0.61.
The result for `O=C1C=C[C@@H](O)[C@@H]2[C@@H]3C(=O)N(c4cccc(Oc5ccccc5)c4)C(=O)[C@@H]3CC[C@@H]12` reads 0.162; that for `CCOC(=O)[C@H](CC(C)C)NC(=O)CCC1CC(OC(=O)NCCc2ccc(F)cc2)CC2(CCCC(COC(=O)NCCOC)O2)O1` (some centres undefined), 0.513; that for `CCN1C(=O)[C@H]2[C@H]3[C@H](O)[C@H](O)CC(=NOC(C)CN4CCCc5nc(C)c(C)cc54)[C@@H]3CC[C@H]2C1=O` (some centres undefined), -0.0428.
To `CC(C)=CCCC(C)=CCON=C1[C@H]2CCn3c(=O)n(-c4ccccc4)c(=O)n3[C@H]2[C@H](O)[C@@H]2O[C@H]12` belongs -0.504; to `O=C1C=C[C@@H](O)[C@@H]2[C@@H]3C(=O)N(Cc4ccccc4)C(=O)[C@@H]3CC[C@@H]12`, 0.0129; to `CCCCOC(OCCCC)C(O)CSc1ccc2ccccc2c1` (centres undefined), 0.12.
To `CC[C@@H](c1ccccc1)n1c(=O)n2n(c1=O)[C@H]1[C@H](O)[C@@H]3O[C@@H]3C(=NOCc3ccccc3)[C@H]1CC2` belongs 0.183; to `CC(CCN1CCCc2nc(C)c(C)cc21)=NOC[C@@H](C)[C@H](OCc1ccccc1)C(C)C`, -2.02.
